The panel holds about 79,000 compounds, 15% with a hit somewhere; the sample as a whole holds those more often. Calls of active or inactive are those of the source. Rule as the data show it: active = growth inhibition above about 70%; inactive = the rest.
Assays:
[1] = NCI Yeast Anticancer Drug Screen. Data for the rad50 strain (AID 155);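 also: 0% = growth of vehicle-only cultures of the same strain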; details: S. cerevisiae rad50 strain growth inhibition, active compounds read high
Method in brief: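 Readout: growth inhibition relative to vehicle-treated cultures. Compound exposure was carried out in a genetically defined yeast strain deficient in DNA damage repair.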

[2] = NCI Yeast Anticancer Drug Screen. Data for the mec2-1 strain (AID 157); details: S. cerevisiae mec2-1 strain, active compounds read high
Method in brief: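 Strain: mec2-1 (DNA repair/cell cycle alteration). Compound exposure, then growth measured; inhibition expressed relative to vehicle.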

[3] = NCI Yeast Anticancer Drug Screen. Data for the sgs1 mgt1 strain (AID 161);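 also: 0% = growth of cultures given vehicle only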; details: S. cerevisiae sgs1 mgt1 strain, active compounds read high
Method in brief: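 Mutant yeast exposed to compound; growth scored against vehicle-only wells.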

[4] = NCI Yeast Anticancer Drug Screen. Data for the cln2 rad14 strain (AID 165);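 also: 0% = growth equal to vehicle treated cultures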; details: S. cerevisiae cln2 rad14 strain, active compounds read high
Method in brief: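 Compounds are applied to the cln2 rad14 yeast strain, and growth is then compared with that of vehicle-treated cultures to give inhibition.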

[5] = NCI Yeast Anticancer Drug Screen. Data for the bub3 strain (AID 167); details: S. cerevisiae bub3 mutant strain, active compounds read high
Method in brief: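 Readout: yeast growth inhibition, expressed relative to vehicle-only wells. The test organism is a mutant strain from a panel with lesions in DNA repair or checkpoint genes.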

[6] = NCI Yeast Anticancer Drug Screen. Data for the mlh1 rad18 strain (AID 175); details: S. cerevisiae mlh1 rad18 strain growth inhibition, active compounds read high
Method in brief: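 Read-out is yeast growth inhibition, calculated against vehicle-only controls. The compound was applied to a strain engineered with DNA damage repair alterations.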

[7] = at 5.0 µM (retest, dose inferred, filed as 0.5)
[8] = at 50.0 µM (retest, dose inferred, filed as 5.0)

Measured: growth inhibition

COc1ccccc1/C=N/Nc1nnc(N/N=C/c2ccccc2OC)c2ccccc12
active: [1]; at 50.0 µM 74.6% | [2]; [8] 73% | [2]; at 50.0 µM 95.8% | [3]; [8] 89% | [4]; [8] 82% | [4]; at 50.0 µM 97.3% | [5]; [8] 94% | [5]; at 50.0 µM 96.2% | [6]; [8] 99% | [6]; at 50.0 µM 93.4%
inactive: [1]; [7] -1% | [1]; [8] 56% | [2]; [7] 13% | [3]; [7] 10% | [3]; at 50.0 µM 58% | [4]; [7] -8% | [5]; [7] -5% | [6]; [7] -5%

Cc1cc(NC(=S)SCc2ccc3c(c2)OCO3)ccc1Br
active: [1]; [8] 98% | [1]; at 50.0 µM 89.7% | [2]; [8] 98% | [2]; at 50.0 µM 91.6% | [3]; [8] 98% | [3]; at 50.0 µM 91.2% | [4]; [8] 99% | [4]; at 50.0 µM 87.2% | [5]; [8] 98% | [5]; at 50.0 µM 91.2% | [6]; [8] 98% | [6]; at 50.0 µM 89.7%
inactive: [1]; [7] 38% | [2]; [7] 28% | [3]; [7] 54% | [4]; [7] 40% | [5]; [7] 49% | [6]; [7] 34%

Cc1ccc2ccc3ccc(C)nc3c2n1
active: [1]; [7] 94% | [1]; [8] 93% | [1]; at 50.0 µM 95.1% | [2]; [7] 92% | [2]; [8] 94% | [2]; at 50.0 µM 96.3% | [3]; [7] 93% | [3]; [8] 96% | [3]; at 50.0 µM 96.5% | [4]; [7] 91% | [4]; [8] 89% | [4]; at 50.0 µM 94.3% | [5]; [7] 96% | [5]; [8] 94% | [5]; at 50.0 µM 97% | [6]; [7] 94% | [6]; [8] 94% | [6]; at 50.0 µM 95.8%

CSC(=S)NN=C1CCCC1
active: [1]; [8] 97% | [1]; at 50.0 µM 87.5% | [2]; [8] 98% | [2]; at 50.0 µM 83.7% | [3]; [8] 97% | [3]; at 50.0 µM 89.9% | [4]; [8] 98% | [5]; [7] 78% | [5]; [8] 98% | [5]; at 50.0 µM 94.8% | [6]; [8] 97% | [6]; at 50.0 µM 89.5%
inactive: [1]; [7] 66% | [2]; [7] 57% | [3]; [7] 61% | [4]; [7] 49% | [4]; at 50.0 µM 57.8% | [6]; [7] 58%

CCOC(=O)c1c(C)c2c(n1C)CCc1sc(N)nc1-2
inactive: [1]; [7] 14% | [1]; [8] 66% | [2]; [7] 7% | [2]; [8] 58% | [3]; [7] 5% | [3]; [8] 65% | [4]; [7] -1% | [4]; [8] 26% | [4]; at 50.0 µM 43.3% | [5]; [7] 2% | [6]; [7] -1% | [6]; [8] 58%
active: [1]; at 50.0 µM 96% | [2]; at 50.0 µM 96.8% | [3]; at 50.0 µM 98.3% | [5]; [8] 80% | [5]; at 50.0 µM 96.7% | [6]; at 50.0 µM 90.2%

CCCCCC(O)C(C)CO (stereo not given)
inactive: [1]; [7] 1% | [1]; [8] -3% | [1]; at 50.0 µM 12.8% | [2]; [7] -2% | [2]; [8] -3% | [2]; at 50.0 µM -7.6% | [3]; [7] -2% | [3]; [8] -4% | [3]; at 50.0 µM -4.2% | [4]; [7] -7% | [4]; [8] -4% | [4]; at 50.0 µM 42.9% | [5]; [7] 0% | [5]; [8] -1% | [5]; at 50.0 µM 0.9% | [6]; [7] -1% | [6]; [8] -1% | [6]; at 50.0 µM 14.4%

O=NN(CCCl)C(=O)Nc1cc(=O)[nH]c(SCc2ccccc2)n1
inactive: [1]; [7] -23% | [1]; [8] 52% | [1]; at 50.0 µM 8.95% | [2]; [7] 3% | [2]; [8] 10% | [2]; at 50.0 µM -3.6% | [3]; [7] -10% | [3]; [8] 33% | [3]; at 50.0 µM 4.7% | [4]; [7] 14% | [4]; [8] 12% | [4]; at 50.0 µM 45.5% | [5]; [7] 5% | [5]; [8] 30% | [5]; at 50.0 µM 16.9% | [6]; [7] -11% | [6]; at 50.0 µM 66.5%
active: [6]; [8] 70%

Cc1nc(C)c(C(=O)NNC(=O)C[N+](C)(C)C)cc1C(=O)NNC(=O)C[N+](C)(C)C
inactive: [1]; [7] 66% | [1]; [8] 8% | [1]; at 50.0 µM -23.2% | [2]; [7] 18% | [2]; [8] 7% | [2]; at 50.0 µM -8.4% | [3]; [7] -36% | [3]; [8] -29% | [3]; at 50.0 µM 5.8% | [4]; [7] -2% | [4]; [8] -4% | [4]; at 50.0 µM 7.2% | [5]; [7] -20% | [5]; [8] 8% | [5]; at 50.0 µM -15.2% | [6]; [7] 17% | [6]; [8] 14% | [6]; at 50.0 µM -25.4%

O=[N+]([O-])c1ccc(C(Nc2ccccc2)c2ccc3cccnc3c2O)cc1 (stereo not given)
inactive: [1]; [7] -5% | [2]; [7] -1% | [3]; [7] -10% | [4]; [7] -37% | [5]; [7] -11% | [5]; at 50.0 µM 58.6% | [6]; [7] 4%
active: [1]; [8] 83% | [1]; at 50.0 µM 71.9% | [2]; [8] 82% | [2]; at 50.0 µM 80% | [3]; [8] 85% | [3]; at 50.0 µM 76% | [4]; [8] 79% | [4]; at 50.0 µM 81.3% | [5]; [8] 85% | [6]; [8] 85% | [6]; at 50.0 µM 82.2%

COC(=O)/C(=C\c1cn(C(C)=O)c2ccccc12)P(=O)(OC)OC
active: [2]; [8] 70% | [3]; at 50.0 µM 70.8% | [5]; [8] 73% | [5]; at 50.0 µM 78.5% | [6]; at 50.0 µM 75.8%
inactive: [1]; [7] 9% | [1]; [8] 21% | [1]; at 50.0 µM 41.8% | [2]; [7] 5% | [2]; at 50.0 µM 62.6% | [3]; [7] 2% | [3]; [8] 51% | [4]; [7] 31% | [4]; [8] 38% | [4]; at 50.0 µM 63.9% | [5]; [7] -24% | [6]; [7] 16% | [6]; [8] 69%

— PubChem BioAssay (NCI)
